Several values for one entry are separate records, joined by “and”; a condition that tells them apart may be missing. Equal values may be shown once. Results filed as inconclusive are left out. A structure can be active in one record and inactive in another. Activity calls are given as the source filed them. How the source made its calls, unless noted: active means hit-call score of the fitted dose curve at least 0.9, where 1 is the maximum; inactive means score below 0.9.
Assays:
[1] = CCTE_Shafer_MEA_acute_spike_number: CCTE's Neural Acute Assay for Total Number of Spikes, Shafer Lab (AID 2284008);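 on AC50: curve fitted for decrease in spike count so AC50 reflects inhibitors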
Method in brief: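 Total spike count from 40 min recordings before and during compound exposure (0.03-40 uM), given as per-well percent change. Cortical cultures from rat, DIV 13 or 15, 37 C; adaptive detection threshold 8x rms noise.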

[2] = CCTE_Shafer_MEA_acute_firing_rate_mean: CCTE's Neural Acute Assay for Mean Firing Rate, Shafer Lab (AID 2284009);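 further: analyzed for loss of signal so actives lower firing rate relative to DMSO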
Method in brief: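 Spontaneous spiking of primary rat cortical networks, DIV 13/15, 37 C. Compound 0.03-40 uM, n ≥3 wells; 40 min baseline vs 40 min treated. Endpoint fitted in loss-of-signal direction against DMSO.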

[3] = CCTE_Harrill_HTTr_Viability_MCF7: CCTE's 6-hour Cell Viability Assessment for the High-Throughput Transcriptomics (HTTr) Platform, in MCF-7 cells cultured in DMEM + 10% fetal bovine serum, Harrill Lab (AID 2284010)
Method in brief: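 Propidium iodide exclusion, imaged by high-content analysis, gauged viability after a six-hour exposure across eight concentrations. Cells were MCF-7 grown in DMEM with 10% fetal bovine serum; fits run in both directions against DMSO.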

[4] = CCTE_Harrill_HTTr_Apoptosis_MCF7: CCTE's 6-hour Apoptosis Assessment for the High-Throughput Transcriptomics (HTTr) Platform, in MCF-7 cells cultured in DMEM + 10% fetal bovine serum, Harrill Lab (AID 2284011)
Method in brief: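 High-content imaging of CellEvent Caspase 3/7 Green signal follows a six-hour exposure, with eight concentrations per chemical. MCF-7 cells grown in DMEM plus 10% fetal bovine serum; activity fitted in both directions against DMSO.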

[5] = CCTE_Harrill_HTTr_CellCount_MCF7: CCTE's Cell Proliferation Assessment for the High-Throughput Transcriptomics (HTTr) Platform, Harrill Lab (AID 2284012; active means hit-call score of the fitted dose curve at least 0.9, where 1 is the maximum;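 further: cells exposed to compound for six hours; intended direction is loss of nuclei count meaning fewer cells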)
Method in brief: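 Cell count from high-content imaging of Hoechst-labeled nuclei serves as viability/growth readout. Chemicals were applied to MCF-7 cells in eight concentrations for six hours, with fitting in both directions relative to DMSO.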

[6] = CCTE_Shafer_MEA_acute_burst_number: CCTE's Neural Acute Assay for Single-Electrode Bursts, Shafer Lab (AID 2284013)
Method in brief: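 Burst totals were derived with adaptive spike detection (8x rms threshold) on filtered signals from rat cortical cultures; change relative to pre-treatment baseline after 40-min compound exposure (0.03-40 uM) was fitted in the negative direction against DMSO.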

[7] = CCTE_Shafer_MEA_acute_burst_duration_mean: CCTE's Neural Acute Assay for Mean Burst Duration, Shafer Lab (AID 2284014);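 further: hits are decreases in mean burst duration relative to DMSO controls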
Method in brief: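 Acute exposure of mature rat cortical networks (DIV 13 or 15) grown on microelectrode arrays to 0.03-40 uM compound. Mean burst duration compared with the 40-min pre-dose baseline over a 40-min post-dose recording at 37 C.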

[8] = CCTE_Shafer_MEA_acute_per_burst_spike_number_mean: CCTE's Neural Acute Assay for Average Number of Spikes Per Burst, Shafer Lab (AID 2284015);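 further: hits are decreases in mean spikes per burst versus baseline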
Method in brief: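 Read-out: percent change in mean spikes per burst, each well's post-exposure 40-min recording versus its own 40-min baseline. Rat cortical cultures, DIV 13 or 15, compounds 0.03-40 uM; DMSO is negative control, loss-of-signal fitting.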

[9] = CCTE_Shafer_MEA_acute_interburst_interval_mean: CCTE's Neural Acute Assay for Mean Interburst Interval, Shafer Lab (AID 2284016);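 further: percent change of mean interburst interval versus each well's own pre-dose baseline; curves fitted for decrease in interburst interval relative to DMSO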
Method in brief: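 Rat cortical cultures, DIV 13/15; 20 min equilibration, 40 min baseline, compound 0.03-40 uM, 40 min re-recording, 37 C. Spikes detected at 8x rms noise (300-5000 Hz band-pass). Endpoint: % change in interburst interval, fitted in loss direction vs DMSO.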

[10] = CCTE_Shafer_MEA_acute_burst_percentage_mean: CCTE's Neural Acute Assay for Percentage of Spikes in a Burst, Shafer Lab (AID 2284017);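 on AC50: curve fitted for loss of signal so potency reflects decreased burst percentage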
Method in brief: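 Rat cortical cultures, DIV 13/15, 37 C. Spikes detected at 8x rms noise (300-5000 Hz band-pass). Burst spikes/total spikes averaged across electrodes per well; % change post- vs pre-treatment (40 min each), loss-of-signal fit vs DMSO.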

[11] = CCTE_Shafer_MEA_acute_burst_percentage_std: CCTE's Neural Acute Assay for Standard Deviation of Burst Percentage, Shafer Lab (AID 2284018);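 further: fitted in the negative direction so actives lower burst percentage SD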
Method in brief: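 Primary rat cortical neurons on 16-electrode MEA wells were recorded 40 min at baseline (DIV 13 or 15), then 40 min after compound (0.03-40 uM), at 37 C. Well value is SD across electrodes of spikes-in-bursts/total spikes; endpoint is percent change, DMSO-referenced.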

[12] = CCTE_Shafer_MEA_acute_per_network_burst_spike_number_mean: CCTE's Neural Acute Assay for Average Number of Spikes in a Network Burst, Shafer Lab (AID 2284019)
Method in brief: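 Acute exposure of rat primary cortical networks (DIV 13/15) on MEAs; adaptive spike detection at 8x rms noise, 37 C. Percent change in spikes per network burst after 40 min with compound (0.03-40 uM), negative direction vs DMSO.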

[13] = CCTE_Shafer_MEA_acute_per_network_burst_spike_number_std: CCTE's Neural Acute Assay for Standard Deviation of Number of Spikes in a Network Burst, Shafer Lab (AID 2284020);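 further: fitted for decrease in spike-number SD versus DMSO so actives lower it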
Method in brief: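 Acute MEA exposure, rat cortical neurons, 0.03-40 uM. Per-well % change versus own baseline; DMSO as negative control.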

[14] = CCTE_Shafer_MEA_acute_per_network_burst_electrodes_number_mean: CCTE's Neural Acute Assay for Mean Number of Electrodes in a Network Burst, Shafer Lab (AID 2284021);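 further: curves fitted for decreases only so hits reduce electrodes per burst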
Method in brief: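 Percent change from baseline was computed as mean electrode count per network burst, comparing 40 min recordings before and during compound (0.03-40 uM) exposure. Cultures were rat cortical neurons at DIV 13 or 15, recorded on MEAs at 37 C with an adaptive 8x rms threshold.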

[15] = CCTE_Shafer_MEA_acute_network_burst_percentage: CCTE's Neural Acute Assay for Percentage of Network Bursts, Shafer Lab (AID 2284022);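 further: curves fitted for loss so actives lower network burst percentage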
Method in brief: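 Network burst percentage (spikes in network bursts divided by total spikes) recorded at 37 C over 40 min baseline and 40 min after compound, 0.03-40 uM, in rat cortical cultures at DIV 13 or 15. Analysed as percent change from baseline versus DMSO.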

[16] = CCTE_Shafer_MEA_acute_cross_correlation_area: CCTE's Neural Acute Assay for Area of Cross Correlation, Shafer Lab (AID 2284024);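 further: area under pooled inter-electrode spike cross-correlation near zero lag as percent change from own baseline; curves fitted for loss of cross-correlation area so actives lower synchrony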
Method in brief: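 Percent change in well-wide cross-correlation area (window around zero lag) between 40 min baseline and 40 min post-compound recordings, 37 C; rat cortical cultures on MEA at DIV 13 or 15, dosed 0.03-40 uM, wells needing >/= 10 active electrodes.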

[17] = CCTE_Shafer_MEA_acute_cross_correlation_HWHM: CCTE's Neural Acute Assay for Cross Correlation at Half Width at Half Maximum, Shafer Lab (AID 2284026);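 further: percent change per well from pre-dose baseline in spike cross-correlogram half width; hits are a decrease in cross-correlogram half width relative to DMSO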
Method in brief: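 Per-well percent change in cross-correlogram half width at half maximum, derived from 40-min recordings before and after compound (0.03-40 uM) at 37 C. Cultures were rat cortical neurons, DIV 13 or 15, with adaptive spike detection at 8x rms.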

[18] = CCTE_Shafer_MEA_acute_synchrony_index: CCTE's Neural Acute Assay for Synchrony, Shafer Lab (AID 2284027);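 further: network synchrony index of spontaneous spiking in primary rat cortical neurons on MEAs; fitted for loss of signal so actives lower synchrony relative to DMSO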
Method in brief: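 The synchrony index is taken as percent change per well between a 40 min baseline and a 40 min recording with compound (0.03–40 uM), at 37C. Rat cortical cultures on multiwell MEAs at DIV 13 or 15, spike threshold 8× rms noise.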

[19] = biological target: Estrogen receptor (Homo sapiens) (UniProt P03372); test: CCTE_Deisenroth_AIME_96WELL_LUC_Active: CCTE's 96-well Estrogen Receptor Transactivation Assay with AIME metabolic competence (ERTA luciferase; metabolism positive), Deisenroth Lab (AID 2284023; active means hit-call score of the fitted dose curve at least 0.9, where 1 is the maximum)
Chain of Estrogen receptor (Homo sapiens) (P03372 whole entry, looked up): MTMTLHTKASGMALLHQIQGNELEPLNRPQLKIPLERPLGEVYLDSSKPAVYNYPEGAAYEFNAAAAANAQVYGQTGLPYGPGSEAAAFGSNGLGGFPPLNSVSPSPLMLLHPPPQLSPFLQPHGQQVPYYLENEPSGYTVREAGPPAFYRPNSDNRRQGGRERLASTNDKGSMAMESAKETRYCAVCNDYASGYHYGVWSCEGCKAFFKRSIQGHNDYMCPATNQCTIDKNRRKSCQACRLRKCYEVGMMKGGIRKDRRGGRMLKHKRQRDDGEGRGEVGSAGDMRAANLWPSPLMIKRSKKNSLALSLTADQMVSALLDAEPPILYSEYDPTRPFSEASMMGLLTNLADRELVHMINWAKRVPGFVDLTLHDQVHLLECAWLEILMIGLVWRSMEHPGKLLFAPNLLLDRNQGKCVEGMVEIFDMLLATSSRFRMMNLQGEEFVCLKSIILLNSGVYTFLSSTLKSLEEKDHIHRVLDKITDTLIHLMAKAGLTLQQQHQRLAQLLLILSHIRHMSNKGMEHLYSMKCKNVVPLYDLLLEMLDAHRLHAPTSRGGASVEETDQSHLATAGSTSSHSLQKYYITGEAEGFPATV
Method in brief: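 Metabolism-positive mode: induced rat hepatic S9 in alginate microspheres conditions test solutions (0.002 - 200 uM, 10 points) for 2 hours. VM7Luc4E2 ER luciferase reporter cells then exposed 24 h; positive-direction fit against 17beta-estradiol, n=4 typical.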

[20] = biological target: Estrogen receptor (Homo sapiens) (UniProt P03372); test: CCTE_Deisenroth_AIME_96WELL_LUC_Inactive: CCTE's 96-well Estrogen Receptor Transactivation Assay without AIME metabolic competence (ERTA luciferase; metabolism negative), Deisenroth Lab (AID 2284025; active means hit-call score of the fitted dose curve at least 0.9, where 1 is the maximum)
Method in brief: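 Metabolism-negative arm: chemicals (0.002–200 uM, 10 points) incubated 2 h with alginate-water microspheres, then medium moved onto VM7Luc4E2 cells for 24 h luciferase read-out. Positive direction vs 17beta-estradiol; n≥4 experiments.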

Measured: AC50

CC#C[C@]1(O)CC[C@H]2[C@@H]3CCC4=CC(=O)CCC4=C3[C@@H](c3ccc(N(C)C)cc3)C[C@@]21C
active: [1] 1.74 µM and 2.84 µM | [2] 1.74 µM and 2.84 µM | [6] 1.66 µM | [8] 32.9 µM | [9] 4.16 µM | [10] 16.3 µM and 5.2 µM | [11] 4.22 µM and 6.02 µM | [13] 9.84 µM | [14] 7.54 µM | [15] 16.2 µM | [17] 20 µM and 5.43 µM | [18] 16.2 µM and 7.18 µM
inactive: [3] | [4] | [5] | [6] | [7] | [8] | [9] | [12] | [13] | [14] | [15] | [16]

CCC(=C(c1ccc(O)cc1)c1ccc(OCCN(C)C)cc1)c1ccccc1
active: [4] 35.7 µM | [7] 23 µM | [8] 21 µM | [10] 20.6 µM | [13] 23.8 µM | [18] 20.9 µM
not listed: [3] | [19] | [20]
inactive: all other assays above

CCC(C)(C)C1CCC(O)CC1 (stereo not drawn)
inactive: [3] | [4] | [5]

COCC(C)OCC(C)O (stereo not drawn)
inactive: [3] | [5]

Oc1cc2ccccc2c2ccccc12
not listed: [3] | [4] | [19] | [20]
inactive: all other assays above

CCc1ccc(CCOc2ccc(CC3SC(=O)NC3=O)cc2)nc1 (stereo not drawn)
not listed: [4] | [19] | [20]
inactive: all other assays above

CN(C)C=O
not listed: [3] | [4] | [5] | [19] | [20]
inactive: all other assays above

CCCOc1sc(C(=O)N2CCC(c3cc(CN)ccc3F)CC2)c(C)c1Br
not listed: [3] | [4] | [5] | [19] | [20]
inactive: all other assays above

CN1CCC[C@H]1c1cccnc1
active: [6] 0.0479 µM | [16] 0.7 µM
not listed: [3] | [4] | [5] | [19] | [20]
inactive: all other assays above

CCCCCCCCCCCCc1ccccc1S(=O)(=O)O
active: [18] 33.1 µM
not listed: [5] | [19] | [20]
inactive: all other assays above

CCCCCCCC(=O)O
inactive: [3] | [4]

CCCCCCCCCCCCN1CCCC1=O
not listed: [4] | [19] | [20]
inactive: all other assays above

CCCCC(CC)COC(=O)CCCCC(=O)OCc1ccccc1 (stereo not drawn)
inactive: [3] | [4] | [5]

CC[C@H](C)[C@@H](C(=O)O)n1sc2ccccc2c1=O
inactive: [5]

CCCCCCC(=O)O
inactive: [5]

Cc1oc(-c2ccccc2)nc1CCOc1ccc(C[C@H](Nc2ccccc2C(=O)c2ccccc2)C(=O)O)cc1
inactive: [5]

CC(O)CO (stereo not drawn)
inactive: [5]

CCc1nn(C2CCCCC2)c2cc(C3(C#N)CCC(C(=O)O)CC3)ccc12 (stereo not drawn)
inactive: [5]

CCN(CC)CCNc1ccc(CNC=O)c2sc3ccc(OC)cc3c(=O)c12
inactive: [5]

C=C(C)C(=O)OCCC(F)(F)C(F)(F)C(F)(F)C(F)(F)C(F)(F)C(F)(F)F
inactive: [4] | [5]

CC(=O)CC(C)(C)O
inactive: [5]

CCCCOCCO
inactive: [4] | [5]

CC(C)(C)c1ccc(O)c(C(C)(C)C)c1
inactive: [4] | [5]
active: [19] 26.4 µM

CCCOC(=O)c1ccc(O)cc1
inactive: [5]

c1ccc2c(c1)ccc1ccccc12
inactive: [19]
active: [20] 133 µM

OC1CCCCC1
inactive: [4] | [5]

CCCCC[C@H](O)CC(=O)CCc1ccc(O)c(OC)c1
inactive: [5]
active: [19] 26 µM | [20] 24.9 µM

CC(C)(C)c1cccc(C(C)(C)C)c1O
inactive: [4] | [5]

c1ccc2cc3c(ccc4ccccc43)cc2c1
inactive: [3]
active: [19] 11.8 µM | [20] 5.25 µM

C#C[C@]1(O)CC[C@H]2[C@@H]3CCC4=CC(=O)CC[C@@H]4[C@H]3CC[C@@]21C
inactive: [5]

ClC1=C(Cl)C(Cl)(Cl)C(Cl)=C1Cl
inactive: [4] | [5]

OCCC(F)(F)C(F)(F)C(F)(F)C(F)(F)C(F)(F)C(F)(F)F
inactive: [5]

O=C(O)Cc1cc(I)c(Oc2cc(I)c(O)c(I)c2)c(I)c1
inactive: [4] | [5]

O=[N+]([O-])c1ccc(O)cc1
inactive: [5]

COc1ccc([N+](=O)[O-])cc1N
inactive: [5]

CCOC(=O)CC(O)(CC(=O)OCC)C(=O)OCC
inactive: [5]

COCC(C)O (stereo not drawn)
inactive: [5]

CCCCCCCCOC(=O)CCCCCCCCC(=O)OCCCCCCCC
inactive: [4] | [5]

COC(=O)CCCCC(=O)OC
inactive: [5]

Cc1cc(C)c(O)c(C)c1
inactive: [4] | [5]

COc1cc(CCC(=O)CC(=O)CCc2ccc(O)c(OC)c2)ccc1O
inactive: [3] | [5] | [20]

O=C1OC2(c3ccccc31)c1cc(Br)c(O)c(Br)c1Oc1c2cc(Br)c(O)c1Br
inactive: [5]

N#C[C@@H]1CC(F)(F)CN1C(=O)CNC1CC2CCC(C1)N2c1ncccn1 (stereo partly drawn)
inactive: [4]

O=C(OCCOCCOC(=O)c1ccccc1)c1ccccc1
inactive: [5]

c1ccc2c(c1)Cc1ccccc1-2
inactive: [5] | [19]

Reference: PubChem BioAssay (EPA / NIEHS)
